Laboratory results: PubChem BioAssay (NCI)
Compounds without any hit were thinned out: in the full panel of roughly 83,000, 20% have a hit.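 How to read the values: 0–100, growth inhibition (40 = 60% inhibited); 0, no net growth; -100 to 0, cell death (-40 = 40% of starting cells died; -100 = all dead).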 The source made the active and inactive calls. The calls were made as follows: active = growth percent below 10; inactive = the rest.

test system: NCI-H322M lung; test: NCI-60 one-dose screen, 48 h (100 = growth as untreated, 0 = no growth, -100 = all killed); conditions: 10 µM unless noted

Compound	growth
CCOC(=O)c1cc(C(=O)c2ccc(O)c(O)c2)n2ccc(-c3ccn4c(C(=O)c5ccc(O)c(O)c5)cc(C(=O)OCC)c4c3)cc12	94.3% (inactive)
CC1C(/C=N/Nc2ccccc2)C(C#N)(C#N)C1(C#N)C#N (stereo unspecified)	75.1% (inactive)
O=C(/C=C/c1ccc(C(F)(F)F)cc1)Nc1ccc(C=C2c3ccccc3C(=O)c3ccccc32)cc1	97.3% (inactive)
CC/C=C\C[C@H](O)C/C=C1/C(=O)C=C[C@@]1(C)C/C=C\CCCC(=O)OC	106% (inactive)
COc1cc(-c2nn(-c3ccc(C(=O)O)cc3)cc2C(=O)O)ccc1O	98.5% (inactive)
COc1ccc(O)c(N=Nc2nccs2)c1	91.4% (inactive)
NCCNc1nc(Nc2ccc(-c3nc4ccccc4[nH]3)cc2)c2cn[nH]c2n1	98.9% (inactive)
COc1cc(-c2nn(-c3ccc(Br)cc3)cc2C(=O)O)ccc1O	95.3% (inactive)
OCCN1CCN(c2nc(Nc3ccc(-c4nc5ccccc5[nH]4)cc3)c3cn[nH]c3n2)CC1	-89.8% (active)
O=c1oc2c(C(F)(F)F)cccc2cc1-c1csc(Nc2ccc(OCCF)cc2)n1	31% (inactive)
N#Cc1nnn(-c2ccc(S(N)(=O)=O)cc2)c1NC(=O)CCl	93.4% (inactive)
C=C1C(=O)O[C@H]2[C@H]1CC/C(C=Nc1ccc(C(F)(F)F)cc1N)=C\CC[C@@]1(C)O[C@@H]21	54% (inactive)
CSc1ccc(-c2ccccc(=O)c2O)cc1	19.5% (inactive)
Clc1ccc2c(NCCNc3nc(N4CCCCC4)nc4ccccc34)ccnc2c1	0.0479% (active)
Cn1ccnc1C(=O)/C=C/c1ccc(CC(=O)Nc2ccccc2)cc1	2.66% (active)
CC(C)CSc1nc(N)nc2c1ncn2C1OC(CO)C(O)C1O (stereo unspecified)	101% (inactive)
Cc1cc(N[C@@H]2CCC[C@H](Nc3ccnc4cc(Cl)ccc34)C2)nc(N2CCCCCC2)n1	-37.8% (active)
CC(C)(CCCN=C(N)Nc1ccc(Cl)cc1)c1ccc(F)cc1	70.9% (inactive)
COc1ccc(-c2nc(SCC(=O)Nc3ccc(C(=O)/C=C/c4ccc(Cl)cc4)cc3)[nH]c(=O)c2C#N)cc1	88.8% (inactive)

Compound	growth
FC(F)(F)Oc1ccc2nc3nc4ccc[nH]c4cc3c2c1	71.6% (inactive)
CCOC(=O)C(C)(C#N)C1C=CCCC1 (stereo unspecified)	80.4% (inactive)
O=C1/C(=C/c2ccc(OCCCOc3ccc(Cl)cc3)cc2)N=C2SCCCN12	103% (inactive)
COc1cc(-c2nn(-c3ccc(C)cc3)cc2C(=O)O)ccc1O	96.7% (inactive)
CC(=O)c1cc2c(N)c(C(=O)Nc3cccc(F)c3C)sc2nc1C	95.7% (inactive)
COc1ccc(C2C(C#N)=C(N)Oc3n[nH]c(-c4cccs4)c32)cc1I (stereo unspecified)	102% (inactive)
CC(=O)c1cc(C(=O)c2ccc3c(c2)Sc2ccccc2N3)n2ccccc12	24.5% (inactive)
CCOC(=O)c1c(C(=O)OCC)c2cc(-c3ccn4c(C(=O)c5ccccc5)c(C(=O)OCC)c(C(=O)OCC)c4c3)ccn2c1C(=O)c1ccccc1	99.9% (inactive)
Cc1cc(N2CCCC2)nc(NC2CCCC(Nc3ccnc4cc(Cl)ccc34)C2)n1 (stereo unspecified)	-42.6% (active)
COc1ccc2c(c1)CC/C(=C\c1cncc(Br)c1)C2=O	106% (inactive)
CCc1nc(N)nc(N)c1C#CC(C)c1ccc(-c2ccncc2)cc1Cl (stereo unspecified)	38.4% (inactive)
CC(=O)O[C@H]1C(=O)[C@@]2(C)[C@H]([C@H](OC(=O)c3ccccc3)[C@]3(O)C[C@H](OC(=O)[C@H](OC(=O)CCC(=O)OC4CCC(S/N=C(N)/N=C(\N)N(C)C)CC4)[C@@H](NC(=O)c4ccccc4)c4ccccc4)C(C)=C1C3(C)C)[C@]1(OC(C)=O)CO[C@@H]1C[C@@H]2O (stereo partly specified)	17.8% (inactive)
CCNC(=O)Oc1ccc(/C(=C(\C)c2ccc(Cl)cc2)c2ccc(OCCN3CCCCC3)cc2)cc1	75.2% (inactive)
CCOc1ccc(C(C)=O)cc1NC(=O)c1cccc(-c2nnn(CC)n2)c1	49.1% (inactive)
CC/C=C\C[C@H]1C/C=C2/C(=O)C=C[C@H]2C/C=C\CCCC(=O)O1	37.7% (inactive)
COc1cccc2c1C(=O)c1c(O)c3c(c(O)c1C2=O)C[C@](O)(C(=O)CO)C[C@H]3O[C@@H]1C[C@@H](NC(=O)CCCCCN(C)C2(c3ccc(F)cc3)CC3CCC2C3)[C@H](O)[C@@H](C)O1 (stereo partly specified)	53.7% (inactive)
O=C(CN1CCCCC1)Nc1ccc2oc(=O)ccc2c1	105% (inactive)
COc1cc(C)c(C2C(C#N)=C(N)Oc3n[nH]c(-c4cccs4)c32)cc1C(C)C (stereo unspecified)	108% (inactive)
CCNC(=O)Oc1ccc(/C(=C(\C)c2ccc(Cl)cc2)c2ccc(OCCN(CC)CC)cc2)cc1	68.7% (inactive)

test system: HOP-62 NSCLC; test: as above; conditions: 10 µM unless noted

Compound	growth
CCOC(=O)c1cc(C(=O)c2ccc(O)c(O)c2)n2ccc(-c3ccn4c(C(=O)c5ccc(O)c(O)c5)cc(C(=O)OCC)c4c3)cc12	99.7% (inactive)
CC1C(/C=N/Nc2ccccc2)C(C#N)(C#N)C1(C#N)C#N (stereo unspecified)	57.1% (inactive)
O=C(/C=C/c1ccc(C(F)(F)F)cc1)Nc1ccc(C=C2c3ccccc3C(=O)c3ccccc32)cc1	78.8% (inactive)
CC/C=C\C[C@H](O)C/C=C1/C(=O)C=C[C@@]1(C)C/C=C\CCCC(=O)OC	104% (inactive)
COc1cc(-c2nn(-c3ccc(C(=O)O)cc3)cc2C(=O)O)ccc1O	61.6% (inactive)
COc1ccc(O)c(N=Nc2nccs2)c1	94.2% (inactive)
NCCNc1nc(Nc2ccc(-c3nc4ccccc4[nH]3)cc2)c2cn[nH]c2n1	97.5% (inactive)
COc1cc(-c2nn(-c3ccc(Br)cc3)cc2C(=O)O)ccc1O	96.3% (inactive)
OCCN1CCN(c2nc(Nc3ccc(-c4nc5ccccc5[nH]4)cc3)c3cn[nH]c3n2)CC1	-93.2% (active)
O=c1oc2c(C(F)(F)F)cccc2cc1-c1csc(Nc2ccc(OCCF)cc2)n1	22.5% (inactive)
N#Cc1nnn(-c2ccc(S(N)(=O)=O)cc2)c1NC(=O)CCl	92.2% (inactive)
C=C1C(=O)O[C@H]2[C@H]1CC/C(C=Nc1ccc(C(F)(F)F)cc1N)=C\CC[C@@]1(C)O[C@@H]21	47.6% (inactive)
CSc1ccc(-c2ccccc(=O)c2O)cc1	3.95% (active)
Clc1ccc2c(NCCNc3nc(N4CCCCC4)nc4ccccc34)ccnc2c1	-18.2% (active)
Cn1ccnc1C(=O)/C=C/c1ccc(CC(=O)Nc2ccccc2)cc1	6.23% (active)
CC(C)CSc1nc(N)nc2c1ncn2C1OC(CO)C(O)C1O (stereo unspecified)	95.2% (inactive)
Cc1cc(N[C@@H]2CCC[C@H](Nc3ccnc4cc(Cl)ccc34)C2)nc(N2CCCCCC2)n1	-69.7% (active)
CC(C)(CCCN=C(N)Nc1ccc(Cl)cc1)c1ccc(F)cc1	69.2% (inactive)
COc1ccc(-c2nc(SCC(=O)Nc3ccc(C(=O)/C=C/c4ccc(Cl)cc4)cc3)[nH]c(=O)c2C#N)cc1	100% (inactive)

Compound	growth
FC(F)(F)Oc1ccc2nc3nc4ccc[nH]c4cc3c2c1	58.4% (inactive)
CCOC(=O)C(C)(C#N)C1C=CCCC1 (stereo unspecified)	89.8% (inactive)
O=C1/C(=C/c2ccc(OCCCOc3ccc(Cl)cc3)cc2)N=C2SCCCN12	99.1% (inactive)
COc1cc(-c2nn(-c3ccc(C)cc3)cc2C(=O)O)ccc1O	88.2% (inactive)
CC(=O)c1cc2c(N)c(C(=O)Nc3cccc(F)c3C)sc2nc1C	73.8% (inactive)
COc1ccc(C2C(C#N)=C(N)Oc3n[nH]c(-c4cccs4)c32)cc1I (stereo unspecified)	81.7% (inactive)
CC(=O)c1cc(C(=O)c2ccc3c(c2)Sc2ccccc2N3)n2ccccc12	21.8% (inactive)
CCOC(=O)c1c(C(=O)OCC)c2cc(-c3ccn4c(C(=O)c5ccccc5)c(C(=O)OCC)c(C(=O)OCC)c4c3)ccn2c1C(=O)c1ccccc1	97.4% (inactive)
Cc1cc(N2CCCC2)nc(NC2CCCC(Nc3ccnc4cc(Cl)ccc34)C2)n1 (stereo unspecified)	-84.4% (active)
COc1ccc2c(c1)CC/C(=C\c1cncc(Br)c1)C2=O	90% (inactive)
CCc1nc(N)nc(N)c1C#CC(C)c1ccc(-c2ccncc2)cc1Cl (stereo unspecified)	10.3% (inactive)
CC(=O)O[C@H]1C(=O)[C@@]2(C)[C@H]([C@H](OC(=O)c3ccccc3)[C@]3(O)C[C@H](OC(=O)[C@H](OC(=O)CCC(=O)OC4CCC(S/N=C(N)/N=C(\N)N(C)C)CC4)[C@@H](NC(=O)c4ccccc4)c4ccccc4)C(C)=C1C3(C)C)[C@]1(OC(C)=O)CO[C@@H]1C[C@@H]2O (stereo partly specified)	29.7% (inactive)
CCNC(=O)Oc1ccc(/C(=C(\C)c2ccc(Cl)cc2)c2ccc(OCCN3CCCCC3)cc2)cc1	58.7% (inactive)
CCOc1ccc(C(C)=O)cc1NC(=O)c1cccc(-c2nnn(CC)n2)c1	36.8% (inactive)
CC/C=C\C[C@H]1C/C=C2/C(=O)C=C[C@H]2C/C=C\CCCC(=O)O1	22.5% (inactive)
COc1cccc2c1C(=O)c1c(O)c3c(c(O)c1C2=O)C[C@](O)(C(=O)CO)C[C@H]3O[C@@H]1C[C@@H](NC(=O)CCCCCN(C)C2(c3ccc(F)cc3)CC3CCC2C3)[C@H](O)[C@@H](C)O1 (stereo partly specified)	46.9% (inactive)
O=C(CN1CCCCC1)Nc1ccc2oc(=O)ccc2c1	99.7% (inactive)
COc1cc(C)c(C2C(C#N)=C(N)Oc3n[nH]c(-c4cccs4)c32)cc1C(C)C (stereo unspecified)	96.8% (inactive)
CCNC(=O)Oc1ccc(/C(=C(\C)c2ccc(Cl)cc2)c2ccc(OCCN(CC)CC)cc2)cc1	54.6% (inactive)
